In PubChem BioAssay AID720690 (Broad Institute, 2013):
Potency and affinity values are given separately. Values without a mark were called inactive.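 The calls were made as follows: active = every repeat run showing a signal drop whose fitted half-maximal concentration is at most twice the top tested concentration; inconclusive = repeat runs disagree, or flat partial drop, or poor fit; inactive = the rest.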

Experiment: HEK293T cytotoxicity, dose response, cytotoxicity control for miR-122 modulator project, cell-based, activator set, cherry-pick (AID 720690);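 also: 0% = neutral control wells and -100% = MG132 cytotoxic control wells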
Conditions: HEK293T viability, CellTiter-Glo luminescence, 48 h; series mostly up to 26 µM; activity change, negative = cytotoxicity: at the top concentration

Row | Compound | activity change, negative = cytotoxicity
1 | O=C(CNCCC1=CCCCC1)Nc1ccccc1N1CCCCCC1 | -25.6%
2 | O=C(Cn1c(=O)c2ccccc2n(CC(=O)N2CCCCC2)c1=O)N1CCCCC1 | -30.5%
3 | O=C(C1CC1)N1C[C@H]2[C@@H](c3ccccc31)[C@H](CO)N2C(=O)c1ccccc1F | 0.81% [at 23.5 µM]
4 | COc1ccc(-c2cn3c(C)c(C(=O)Nc4cccc(NC(C)=O)c4)sc3n2)cc1 | 39.5%
5 | CN1C(=O)c2cc(NS(=O)(=O)c3ccc(Cl)cc3)ccc2OC[C@H]2O[C@H](CC(=O)N3CCc4ccccc4C3)CC[C@@H]21 | -15.6%
6 | COc1ccc(CCNC(=O)c2c(C)cc(=O)oc2C)cc1OC | -25.6%
7 | CC(=O)N(C)C[C@H]1[C@@H](c2ccc(-c3ccc(F)cc3)cc2)[C@@H](CO)N1C(C)=O | 10.1%
8 | CN1C(=O)c2cc(NC(=O)c3cccc(C(F)(F)F)c3)ccc2OC[C@@H]2O[C@@H](CC(=O)NCCN3CCCC3)CC[C@@H]21 | 9.28%
9 | CN1C(=O)c2cc(NC(=O)Nc3ccccc3F)ccc2OC[C@@H]2O[C@@H](CC(=O)NCc3ccc(-c4ccccc4)cc3)CC[C@H]21 | -12.3%
10 | CCCNC(=O)C[C@@H]1CC[C@@H]2[C@@H](COc3ccc(NS(=O)(=O)c4ccccc4C)cc3C(=O)N2C)O1 | -3.61%
11 | C[C@@H]1CN([C@@H](C)CO)S(=O)(=O)c2ccc(C#Cc3ccncc3)cc2O[C@@H]1CN(C)C(=O)C1CCOCC1 | -7.81%
12 | Cc1cc(C(=O)Nc2ccc3c(c2)C(=O)N(C)[C@H]2CC[C@@H](CC(=O)N[C@@H](C)c4ccccc4)O[C@H]2CO3)no1 | -6.39% [at 23.5 µM]
13 | O=C(NCC(c1cccnc1)N1CCOCC1)NC1CCCCC1 (centres undefined) | 0.711%
14 | O=C(C1CC1)N(CCN(C(=O)C1CC1)c1ccccc1)c1ccccc1 | -9.34%
15 | O=C(c1cccnc1)N1C[C@H]2[C@@H](c3ccccc31)[C@H](CO)N2C(=O)Nc1ccccc1Cl | -14.2% [at 23.5 µM]
16 | C/C=C/c1ccc([C@H]2[C@H](CO)N[C@@H]2CN(CC)C(=O)c2cccnc2)cc1 | -12.1%
17 | CNc1nc(NCCOc2ccccc2)c2sccc2n1 | -26.9%
18 | CN(C[C@H]1N[C@@H](CO)[C@@H]1c1ccc(C2=CCCC2)cc1)C(=O)c1ccccn1 | -20.3%
19 | CCC(=O)N1[C@@H](CO)[C@H](c2ccccc2)[C@@H]1CN(C(C)C)S(C)(=O)=O | 0.504%
20 | COC(=O)C[C@H]1CC[C@H]2[C@@H](COc3ccc(NC(=O)Nc4c(C)noc4C)cc3C(=O)N2C)O1 | 4.81%

Row | Compound | activity change, negative = cytotoxicity
21 | COc1ccc(-c2ccc(C#N)c(OC(=O)c3c(Cl)cccc3Cl)n2)cc1 | -0.324%
22 | CN1C(=O)c2cc(NC(=O)c3cccc(F)c3)ccc2OC[C@H]2O[C@H](CC(=O)O)CC[C@H]21 | 1.11%
23 | CN1C(=O)c2cc(NC(=O)c3ccccc3F)ccc2OC[C@H]2O[C@@H](CC(=O)NCc3ccc4c(c3)OCO4)CC[C@@H]21 | -4.16%
24 | CCCNC(=O)Nc1ccc2c(c1)C(=O)N(C)[C@H]1CC[C@@H](CC(=O)NCC3CCCCC3)O[C@@H]1CO2 | 4.38%
25 | CCOc1ccc(CCNC(=O)C2CCN(S(=O)(=O)N3CCC(C)CC3)CC2)cc1OCC | 23%
26 | COc1ccccc1C(=O)N1C[C@@H]2[C@H](c3ccccc31)[C@H](CO)N2CC1CCCC1 | -27.2%
27 | CCN(C[C@H]1N[C@H](CO)[C@H]1c1ccc(C2=CCCC2)cc1)C(=O)c1cccnc1 | -5.19%
28 | COc1ccc(S(=O)(=O)N(C)C[C@@H]2Oc3ncc(/C=C/c4ccccc4)cc3C(=O)N([C@@H](C)CO)C[C@@H]2C)cc1 | -17.3%
29 | COCC(=O)N(C)C[C@@H]1[C@H](c2ccc(-c3ccccc3)cc2)[C@@H](CO)N1C(C)=O | -14.3%
30 | COCC(=O)Nc1ccc2c(c1)C(=O)N(C)[C@@H]1CC[C@@H](CC(=O)OC)O[C@@H]1CO2 | 4.36%
31 | C/C=C/c1ccc([C@H]2[C@H](CO)N(C(C)=O)[C@H]2CN(C)C(=O)c2ccccn2)cc1 | 5.37%
32 | CCCNC(=O)C[C@H]1CC[C@@H]2[C@@H](COc3ccc(NC(=O)c4ccc5c(c4)OCO5)cc3C(=O)N2C)O1 | -16.7% [at 23.5 µM]
33 | C/C=C/c1ccc([C@@H]2[C@H](CO)N[C@H]2CN(CC)C(=O)CN2CCOCC2)cc1 | -1.93%
34 | COC(=O)C[C@H]1CC[C@@H]2[C@H](COc3ccc(NC(=O)c4cc(F)cc(F)c4)cc3C(=O)N2C)O1 | 4.97%
35 | C[C@H](CO)N1C[C@H](C)[C@H](CN(C)S(=O)(=O)c2ccc(F)cc2)Oc2ccc(NS(C)(=O)=O)cc2C1=O | -2.03%
36 | COc1ccc(OC)c(Nc2cc(C)nc3ccc(C)cc23)c1 | -11.7%
37 | CCC(=O)N(C)C[C@@H]1[C@H](c2ccc(-c3ccccc3F)cc2)[C@H](CO)N1C(C)=O | -4.35%
38 | CO[C@@H]1CN(C)C(=O)c2ccc(NC(C)=O)cc2OC[C@@H](C)N(C(=O)c2ccccc2F)C[C@H]1C | 3.69% [at 13.5 µM]
39 | COc1ccc(S(=O)(=O)Nc2cc(C)cc(C)n2)c2ccccc12 | 16.4%
